# Records with an inconclusive call do not appear. Where a call stands in place of a potency, no number is given. Calls of active or inactive are those of the source. Calls follow the shape of the dose curve; as a rule, active = well fitted curve in the direction sought with a large enough effect; inconclusive = small, poorly fitted or top-dose-only effect, or another doubt; inactive = no such curve, though single readings can be large; an effect the other way counts as inactive or inconclusive.
# Columns and labels:
# [1] = qHTS of pediatric cancer cell lines to identify multiple opportunities for drug repurposing: Primary screen for NB1643 cells (AID 1347099); also: nearly all actives have a fitted effect of over 50% in size
# In short: (§1)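 ATP-based luminescence (CellTiter-Glo) quantifies viability after a 48-hour exposure. Compounds are dosed across 8 or 11 final concentrations; DMSO and 2.3 µM bortezomib serve as controls.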
# [2] = qHTS of pediatric cancer cell lines to identify multiple opportunities for drug repurposing: Primary screen for BT-12 cells (AID 1347101); also: nearly all actives have a fitted effect of over 25% in size; also: potency is read from the fitted curve at half-maximal effect
# In short: (§2)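 Cells (500-1,000/well) rested 5 h, then received compounds for 48 h; metabolically active cells were measured by CellTiter-Glo luminescence. Final concentrations spanned up to 46 µM (MIPE, 11-point) or 0.59 nM-46 µM (NPC, 8-point) in primary screens, 11-point in follow-ups.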
# [3] = qHTS of pediatric cancer cell lines to identify multiple opportunities for drug repurposing: Primary screen for Rh18 cells (AID 1347102); also: nearly all actives have a fitted effect of over 65% in size
# In short: (§3)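 Viability after 48 h compound treatment at 37C, 500-1,000 cells/well, read as ATP luminescence with CellTiter-Glo. Primary screens used 11-point (MIPE, 0.78 nM-46 µM) or 8-point (NPC, 0.59 nM-46 µM) final concentrations; follow-up screens used 11-point dilutions.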
# [4] = qHTS of pediatric cancer cell lines to identify multiple opportunities for drug repurposing: Primary screen for OHS-50 cells (AID 1347103); also: nearly all actives have a fitted effect of over 40% in size; also: potency is read from the fitted curve at half-maximal effect
# In short: as §2
# [5] = qHTS of pediatric cancer cell lines to identify multiple opportunities for drug repurposing: Primary screen for RD cells (AID 1347104); also: nearly all actives have a fitted effect of over 55% in size; also: potency is read from the fitted curve at half-maximal effect
# In short: as §1
# [6] = qHTS of pediatric cancer cell lines to identify multiple opportunities for drug repurposing: Primary screen for MG 63 (6-TG R) cells (AID 1347105); also: nearly all actives have a fitted effect of over 50% in size
# In short: as §1
# [7] = qHTS of pediatric cancer cell lines to identify multiple opportunities for drug repurposing: Primary screen for control Hh wild type fibroblast cells (AID 1347106);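 also: series mostly up to about 46 µM; a drop in luminescence marks cytotoxicity and a rise apparent proliferation; nearly all actives have a fitted effect of over 55% in size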
# In short: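 Cells (500-1,000/well) in growth media were settled 5 h at 37 degrees C, then given compounds for 48 h. Viability was read as CellTiter-Glo luminescence. Primary runs used MIPE at 11 points (0.78 nM-46 µM) and NPC at 8 points (0.59 nM-46 µM); follow-ups used 11 points.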
# [8] = qHTS of pediatric cancer cell lines to identify multiple opportunities for drug repurposing: Primary screen for Rh30 cells (AID 1347107); also: series mostly up to about 46 µM; nearly all actives have a fitted effect of over 75% in size
# In short: as §3
# [9] = qHTS of pediatric cancer cell lines to identify multiple opportunities for drug repurposing: Primary screen for Rh41 cells (AID 1347108);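 also: series mostly up to about 46 µM; luminescence drop marks cytotoxic hits; nearly all actives have a fitted effect of over 70% in size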
# In short: as §1
# [10] = qHTS of pediatric cancer cell lines to identify multiple opportunities for drug repurposing: Confirmatory screen for A673 cells (AID 1347110); also: nearly all actives have a fitted effect of over 65% in size
# In short: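 qHTS titration format: primary MIPE 0.78 nM-46 µM (11 pts), NPC 0.59 nM-46 µM; confirmation 11 pts. 48 h, CTG luminescence.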
# [11] = qHTS of pediatric cancer cell lines to identify multiple opportunities for drug repurposing: Confirmatory screen for SK-N-MC cells (AID 1347111);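 also: cells exposed to compound for 48 h before the readout; nearly all actives have a fitted effect of over 70% in size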; also: potency is read from the fitted curve at half-maximal effect
# In short: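 SK-N-MC cells at 500-1,000 cells/well in growth media were pre-incubated 5 h, then exposed to compounds at 11-point dilutions for 48 h at 37 degrees C, 5% CO2. Viability was read as CellTiter-Glo luminescence.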
# [12] = qHTS of pediatric cancer cell lines to identify multiple opportunities for drug repurposing: Confirmatory screen for BT-12 cells (AID 1347112); also: nearly all actives have a fitted effect of over 55% in size
# In short: as §3
# [13] = qHTS of pediatric cancer cell lines to identify multiple opportunities for drug repurposing: Confirmatory screen for DAOY cells (AID 1347114); also: nearly all actives have a fitted effect of over 65% in size
# In short: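 Viability measured as metabolically active cells via CellTiter-Glo luminescence following 48 hours of compound exposure, 11-point dilutions in confirmatory testing. 500-1,000 cells/well plated 5 hours before dosing; controls were DMSO and 2.3 µM bortezomib.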
# [14] = qHTS of pediatric cancer cell lines to identify multiple opportunities for drug repurposing: Confirmatory screen for NB-EBc1 cells (AID 1347115); also: nearly all actives have a fitted effect of over 45% in size
# In short: as §3
# [15] = qHTS of pediatric cancer cell lines to identify multiple opportunities for drug repurposing: Confirmatory screen for BT-37 cells (AID 1347117); also: nearly all actives have a fitted effect of over 55% in size
# In short: as §3
# [16] = qHTS of pediatric cancer cell lines to identify multiple opportunities for drug repurposing: Confirmatory screen for TC32 cells (AID 1347118); also: nearly all actives have a fitted effect of over 65% in size
# In short: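 qHTS, TC32, 48 h drug treatment, CellTiter-Glo luminescence as a proxy for metabolically active cells; primary top concentration 46 µM (MIPE 11-pt, NPC 8-pt); confirmatory 11-pt.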
# [17] = qHTS of pediatric cancer cell lines to identify multiple opportunities for drug repurposing: Confirmatory screen for LAN-5 cells (AID 1347113); also: nearly all actives have a fitted effect of over 65% in size
# In short: as §3
# [18] = qHTS of pediatric cancer cell lines to identify multiple opportunities for drug repurposing: Primary screen for LAN-5 cells (AID 1347100)
# In short: as §3
structure (smiles),measurement,setting,value
CCc1cc2cc(OC)c(OC)cc2c(Cc2ccccc2)n1,Potency,[1],inactive
same,Potency,[2],inactive
same,Potency,[3],inactive
same,Potency,[4],21.9 µM (active)
same,Potency,[5],inactive
same,Potency,[6],inactive
same,Potency,[7],inactive
same,Potency,[8],inactive
same,Potency,[9],inactive
same,Potency,[10],inactive
same,Potency,[11],inactive
same,Potency,[12],inactive
same,Potency,[13],inactive
same,Potency,[14],inactive
same,Potency,[15],inactive
same,Potency,[16],inactive
CN1CC[C@H](c2c(O)cc(O)c3c(=O)cc(-c4ccccc4Cl)oc23)[C@H](O)C1,Potency,[2],0.276 µM (active)
same,Potency,[4],0.276 µM (active)
same,Potency,[5],0.596 µM (active)
same,Potency,[7],inactive
same,Potency,[8],inactive
Oc1ccc(CCNCCCCCCNCCc2ccccc2)cc1O,Potency,[1],inactive
same,Potency,[6],inactive
same,Potency,[7],inactive
same,Potency,[8],inactive
CCCC(=O)c1cc(O)c(O)cc1O,Potency,[1],inactive
same,Potency,[5],inactive
same,Potency,[6],inactive
same,Potency,[8],inactive
same,Potency,[9],inactive
C[C@H](N)C(=O)N[C@@H](C)C(=O)NC1[C@H]2CN(c3nc4c(cc3F)c(=O)c(C(=O)O)cn4-c3ccc(F)cc3F)C[C@@H]12 (stereo not given in full),Potency,[3],inactive
same,Potency,[4],inactive
same,Potency,[5],inactive
same,Potency,[7],inactive
same,Potency,[8],inactive
same,Potency,[9],inactive
CC(=O)Nc1ccn(C2COC(COC(=O)c3ccccc3)O2)c(=O)n1 (stereo not given),Potency,[3],inactive
same,Potency,[5],inactive
same,Potency,[7],inactive
same,Potency,[8],inactive
same,Potency,[9],inactive
CN1CCC(N(Cc2cccs2)c2ccccc2)CC1,Potency,[2],21.9 µM (active)
same,Potency,[6],inactive
same,Potency,[7],inactive
same,Potency,[8],inactive
N#C/C(=C1/SC[C@@H](c2ccc(Cl)cc2Cl)S1)n1ccnc1,Potency,[3],inactive
same,Potency,[6],inactive
same,Potency,[7],inactive
same,Potency,[8],inactive
CCCC(=O)O[C@]1(C(=O)CCl)[C@@H](C)C[C@H]2[C@@H]3CCC4=CC(=O)C=C[C@]4(C)[C@@]3(F)C(=O)C[C@@]21C,Potency,[1],inactive
same,Potency,[3],inactive
same,Potency,[4],13.8 µM (active)
same,Potency,[6],inactive
same,Potency,[7],inactive
same,Potency,[8],inactive
same,Potency,[10],inactive
same,Potency,[11],14.7 µM (active)
same,Potency,[17],inactive
CC(Oc1c(Cl)cccc1Cl)C1=NCCN1 (stereo not given),Potency,[1],inactive
same,Potency,[2],inactive
same,Potency,[3],inactive
same,Potency,[5],inactive
same,Potency,[6],inactive
same,Potency,[7],inactive
same,Potency,[8],inactive
same,Potency,[9],inactive
CCCN(CCC)C(=O)C(CCC(=O)OCCCN1CCN(CCOC(=O)Cc2c(C)n(C(=O)c3ccc(Cl)cc3)c3ccc(OC)cc23)CC1)NC(=O)c1ccccc1 (stereo not given),Potency,[1],inactive
same,Potency,[2],inactive
same,Potency,[7],inactive
same,Potency,[8],inactive
same,Potency,[9],inactive
O=C(NO)c1ccccc1,Potency,[18],inactive
same,Potency,[2],inactive
same,Potency,[4],inactive
same,Potency,[6],inactive
same,Potency,[7],inactive
same,Potency,[8],inactive
COC(=O)/C=C(/C)N,Potency,[18],inactive
same,Potency,[2],inactive
same,Potency,[3],inactive
same,Potency,[4],inactive
same,Potency,[5],inactive
same,Potency,[6],inactive
same,Potency,[8],inactive
CCCCCCCCCCCCCCCCCCNC(=O)OC1CCN(C(=O)OC[C@H](COC(=O)N(Cc2cccc[n+]2CC)C(=O)c2ccccc2OC)OC)CC1,Potency,[2],8.71 µM (active)
same,Potency,[4],11 µM (active)
same,Potency,[5],23.7 µM (active)
same,Potency,[7],inactive
Cc1c(C)c2c(c(C)c1OC(=O)CCC(=O)OCCO)CC[C@@](C)(CCC[C@H](C)CCC[C@H](C)CCCC(C)C)O2,Potency,[7],inactive
same,Potency,[8],inactive
same,Potency,[9],inactive
OCc1c[nH]c2ccccc12,Potency,[3],inactive
same,Potency,[4],inactive
same,Potency,[6],inactive
same,Potency,[7],inactive
same,Potency,[8],inactive
Nc1ccc2c(c1)CN1C(=O)c3ccccc3C1=N2,Potency,[7],inactive
COc1ccc(-n2nc(CCC(=O)N(C)O)cc2-c2ccc(Cl)cc2)cc1,Potency,[1],inactive
same,Potency,[3],inactive
same,Potency,[4],19.5 µM (active)
same,Potency,[6],inactive
same,Potency,[7],inactive
same,Potency,[8],inactive
CN1CCCN(C(c2ccccc2)c2ccc(Cl)cc2)CC1 (stereo not given),Potency,[4],30.9 µM (active)
same,Potency,[6],inactive
same,Potency,[7],inactive
same,Potency,[8],inactive
same,Potency,[9],inactive
CC(=O)[C@H]1CC[C@H]2[C@@H]3C=CC4=CC(=O)CC[C@@]4(C)[C@@H]3CC[C@]12C,Potency,[1],inactive
same,Potency,[2],inactive
same,Potency,[3],inactive
same,Potency,[6],inactive
same,Potency,[7],inactive
same,Potency,[8],inactive
same,Potency,[9],inactive
O=S(=O)(O)c1ccc2nc(-c3ccccc3)[nH]c2c1,Potency,[7],inactive
Nc1cc(C(F)(F)F)ccc1S,Potency,[18],inactive
same,Potency,[6],inactive
same,Potency,[7],inactive
same,Potency,[8],inactive
